Rows were chosen to be rich in hits. Some 4.7% of all compounds tested hit in one or more screens of this group.
D1 PAM = Potentiators of Human D1 Dopamine Receptor: qHTS | HEK293 TREx D1 cells, calcium flux, dopamine EC20 potentiation | potentiation, % at 10 µM | 360,000 tested, 0.036% active; in the data active means potentiation above about 30%
Target sequence (P21728 whole entry, looked up): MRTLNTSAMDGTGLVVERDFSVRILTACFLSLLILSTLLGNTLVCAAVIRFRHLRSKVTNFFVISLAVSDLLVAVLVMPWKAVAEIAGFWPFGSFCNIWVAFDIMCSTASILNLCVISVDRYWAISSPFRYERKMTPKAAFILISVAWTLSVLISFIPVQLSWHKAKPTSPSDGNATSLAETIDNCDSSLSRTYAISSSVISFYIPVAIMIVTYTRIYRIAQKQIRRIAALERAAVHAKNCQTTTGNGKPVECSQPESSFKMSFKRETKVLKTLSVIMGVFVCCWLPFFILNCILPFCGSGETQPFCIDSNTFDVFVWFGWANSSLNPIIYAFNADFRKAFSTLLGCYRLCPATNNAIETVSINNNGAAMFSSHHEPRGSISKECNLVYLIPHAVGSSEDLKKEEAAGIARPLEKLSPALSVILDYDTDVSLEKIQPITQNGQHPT
TRHR ag = qHTS for Small Molecule Agonists and Allosteric Enhancers of Human TRH Receptor: Primary Screen for Agonists | Thyrotropin-releasing hormone receptor (Homo sapiens), P34981 | TRHR cells, calcium flux fluo-8, FDSS agonist mode | activation, % at 2 µM | 360,000 tested, 0.18% active
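TRHR-expressing cells, plated overnight in medium with 10% serum, were loaded with fluo-8 calcium dye at room temperature. After a 10 s baseline, library compound was pin-added and calcium release was recorded kinetically (ex 480/em 530) as agonist response.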
D1 ag = Allosteric Agonists of the Human D1 Dopamine Receptor: qHTS | activation, % at 2 µM | 360,000 tested, 1% active | HEK293 T-REx D1 cells, calcium flux, agonist mode | AID 504660, 2011
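Inducible HEK293 T-REx D1 cells, force-coupled to calcium signalling, were plated at 4000 cells/well with tetracycline and held overnight at 30 C. After no-wash calcium dye loading, compound-evoked calcium rise over 180 s flagged agonists.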
TRHR enhancer = qHTS for Small Molecule Agonists and Allosteric Enhancers of Human TRH Receptor: Primary Screen for Enhancers | Thyrotropin-releasing hormone receptor (Homo sapiens), P34981 | TRHR cells, fluo-8 calcium fluorescence, EC20 TRH enhancement | enhancement, % at 2 µM | 360,000 tested, 0.66% active; in the data active means enhancement above about 30%
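TRHR-expressing cells loaded with fluo-8 calcium dye were read kinetically (ex 480/em 530) during compound addition, then stimulated with an EC20 of TRH (10 nM final). Enhancement of the Gq-mediated intracellular calcium response was scored.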
D1 antag = Antagonist of Human D 1 Dopamine Receptor: qHTS; D(1A) dopamine receptor (Homo sapiens), P21728; HEK293 TREx D1 cells, calcium flux, dopamine EC80; hits give low values; activity change, negative = inhibition, % at 10 µM; 360,000 tested, 3.2% active; AID 504652, 2011; in the data active means activity change below about -30%
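Tetracycline-induced HEK293 Trex D1 cells, force-coupled to calcium, dye-loaded; compounds added and read 180 s, then EC80 dopamine added and calcium flux tracked kinetically another 180 s.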
Each line names hits and unclear results; the compound was inactive in the other large screens. Unless noted, no stated cut-off is given here; in the data, active means activation above about 30%; inactive means the rest.

COc1ccc(OC)c(C(c2nnnn2Cc2ccccc2)N2CCC(C(N)=O)CC2)c1 (stereo unspecified)	D1 antag -45
CCOC(=O)c1ccc(NC(=O)Nc2ccc3snnc3c2)cc1	none
COc1cc(O)c(C(CCN2CCN(c3ccccc3)CC2)c2ccc3c(c2)OCO3)c(OC)c1 (stereo unspecified)	D1 antag -76.3
O=C(NN=C1CCCC1)c1cc(Br)ccc1O	none
CC(Sc1ncnc2ccccc12)C(=O)Nc1ccc2c(c1)OCO2 (stereo unspecified)	D1 antag -32.8
CCCCCCc1cc2cc(S(=O)(=O)c3ccc(Cl)cc3)c(=O)oc2cc1O	D1 ag 32
CS(=O)(=O)N1CCCC(C(=O)Nc2ccccc2)C1 (stereo unspecified)	TRHR enhancer 32
N#CC1=C(N)Oc2n[nH]c(-c3ccccn3)c2C1c1c(F)cccc1Cl (stereo unspecified)	D1 antag -31
Cc1ccc(-c2noc(CNC(=O)COc3cc(C)c(Br)c(C)c3)n2)cc1	none
Cc1c(OCC(=O)NCC(O)c2ccccc2)ccc2c(-c3ccccc3)cc(=O)oc12 (stereo unspecified)	none
COc1cc(/C=C2\SC(=S)N(NS(=O)(=O)c3ccc(C)cc3)C2=O)cc(OC)c1OC	none
CN(C)C(=O)c1ccc2c(c1)N(CC(=O)NCc1ccccc1Cl)C(=O)C1CCCCN21 (stereo unspecified)	none
CO[C@H]1C[C@@H]2CC[C@@H](C)[C@@](O)(O2)C(=O)C(=O)N2CCCC[C@H]2C(=O)O[C@H]([C@H](C)C[C@@H]2CC[C@@H](O)[C@H](OC)C2)CC(=O)[C@H](C)C=C(C)[C@@H](O)[C@@H](OC)C(=O)[C@H](C)C[C@H](C)C=CC=CC=C1C	none
O=C(Nc1sc2c(c1C(=O)NCc1cccnc1)CCCC2)c1ccco1	D1 antag -31.7
Cn1c(SCC(=O)c2cc(Cl)c(Cl)s2)nnc1-c1ccco1	D1 antag -68.2
Cc1ccc(CNc2ccc3cc(S(=O)(=O)N4CCCCC4)ccc3n2)cc1	none
Cc1ccccc1NC(=O)Cn1c(=O)n(Cc2ccccc2)c(=O)c2sc3ccccc3c21	D1 antag -37
COc1ccc(C2=NNC(c3cccs3)=Nc3ccc(OC)cc32)cc1	D1 antag -38.6
CCc1ccccc1Nc1sc(C(=O)c2ccccc2)c(N)c1S(=O)(=O)c1ccccc1	none
O=C(Cn1c(NCCO)nc2ccccc21)N1CCN(Cc2ccccc2)CC1	D1 antag -41
CCc1ccccc1NC(=O)CSc1nc2c(oc3ccccc32)c(=O)n1C	none
O=C(Nc1ccc(Cl)cc1)Nc1cc([N+](=O)[O-])ccc1F	D1 antag -37
COc1ccc(OCC2c3cc(OC)c(OC)cc3CCN2C(=O)c2c(F)cccc2F)cc1 (stereo unspecified)	none
O=C(NCc1ccccc1)C1CCCN(S(=O)(=O)c2cccc3nonc23)C1 (stereo unspecified)	none
Cc1ccc(Cn2cc(S(=O)(=O)c3cccc(C)c3)c(=O)c3cc(F)c(N4CCOCC4)cc32)cc1	none
Cn1nnnc1SCCCNCc1ccc(-c2cccc(Cl)c2)o1	D1 ag 100.3, D1 antag -56.9
CCn1c(=O)cc(SCC(=O)NCc2ccc(OC)cc2OC)c2ccccc21	none
COc1ccccc1NC(=S)N1CC(C)OC(C)C1 (stereo unspecified)	none
O=C(Nc1ccc(F)c(Cl)c1)C1CC(=O)N(Cc2ccco2)C1 (stereo unspecified)	D1 antag -43
NNc1nc(Nc2ccccc2)nc(Nc2ccccc2)n1	D1 antag -30
O=C(N/N=C/c1cn(CCOc2ccccc2)c2ccccc12)c1ccncc1	D1 antag -34
COc1ccc(NC(=O)c2cc(-c3ccccc3)on2)cc1OC	none
COc1ccc(CNC2CCSc3ccccc32)cc1OC (stereo unspecified)	D1 antag -32
CCCn1c(=N)c(C(=O)NC2CCCC2)cc2c(=O)n3cc(C)ccc3nc21	none
COc1cccc(CN2C(=O)N(c3ccc(C)cc3)C(=O)C2CC(=O)Nc2cc(OC)cc(OC)c2)c1 (stereo unspecified)	none
CCC(=O)N(CC)c1nc(-c2ccc(OC)cc2)cs1	D1 ag 113, D1 antag -47

High-throughput results (PubChem BioAssay)
